Results published in PubChem BioAssay.

These molecules were tested on Human papillomavirus type 1a E7 protein (residues 1-88) (assay: HPV1a E7 small-molecule binders, primary screen, biochemical, small-molecule microarray, residues 1-88, 635 nm (AID 1129)). Conditions: small-molecule microarray binding, fluorescence 635 nm; higher = more signal.

SMILES	composite z-score
CC(C)N1CC=CC23O[C@@H]4C=CCOC(=O)[C@@H]4[C@H]2C(=O)N(CCCCCO)[C@@H]3C1=O (stereo not given in full)	-0.01
[N-]=[N+]=Nc1ccccc1C[C@@]1(C(=O)N2CCCCC2)N=C(c2ccc(OCCCO)cc2)O[C@@H]1c1ccccc1	1.2
OCC1C=C(/C=C/c2ccccc2)CN1Cc1ccccc1Br (stereo not given)	0.278
C=CC[C@@]1(C(=O)N2CCCCC2)N=C(c2ccc(OCCCO)cc2)O[C@@H]1c1ccccc1N=[N+]=[N-]	1.23
CO[C@H]1O[C@H](CO)[C@@H](OC(=O)Nc2ccc(Oc3ccccc3)cc2)[C@H](OC(=O)Nc2ccc3c(c2)OCO3)[C@@H]1OC(=O)Nc1ccc2c(c1)OCO2	1.24
COCCOC(=O)N1C(=O)[C@@]2(c3ccccc31)[C@H](C(=O)N1CCc3cc(OC)c(OC)cc3C1)[C@H]1C(=O)O[C@H](c3ccccc3)[C@H](c3ccccc3)N1[C@@H]2c1ccc(O)cc1	1.18
CCCCC(=C=CC[C@@H](O)c1cccc(OCCO)c1)C[C@@H](O)c1ccccn1	0.873
CCOC(=O)C[C@H]1[C@H](OC(=O)c2cc3ccccc3oc2=O)[C@@H](NC(=O)CC(C)C)c2cc(OCCCO)ccc2N1C(=O)c1ccccc1	0.926
CC(C)(C)OC(=O)CC[C@@]1(C(=O)N2CCCCC2)N=C(c2ccc(OCCCO)cc2)O[C@@H]1c1ccccc1	1.25
Cc1ccc(S(=O)(=O)N2C[C@@H](C(=O)O)[C@H](Sc3ccccc3)C[C@H]2c2ccccc2)cc1	1.23
O=C1[C@H]2C=C(Br)[C@H](C[C@@H]2OCCCCCCO)[C@@]12CO2	-1.57
COc1ccc(C(=O)Nc2cccc(CN3C(=O)[C@]4(O[C@H](CCn5cc(CCO)nn5)[C@@H]([Si](C)(C)c5ccc(OC)cc5)[C@@H]4C)c4ccccc43)c2)cc1	1.09
C=C[C@H](C)[C@@H](OC(=O)Nc1ccc(SC)cc1)c1ccc(O)c2ccccc12	1.24
COCCOC(=O)N1C(=O)[C@@]2(c3cc(C#CC4(O)CCCCCC4)ccc31)[C@H](C(=O)Nc1nc3ccccc3s1)[C@H]1C(=O)O[C@H](c3ccccc3)[C@H](c3ccccc3)N1[C@@H]2c1ccccc1OCCO	1.2
C=CCC(OC(C)=O)[C@@H]1[C@@H](N(Cc2ccc(-c3ccccc3)cc2)C(=O)Cc2ccc(F)cc2)c2cc(OCCCO)ccc2N1C(=O)c1ccc2ccccc2c1 (stereo not given in full)	-0.0066
CN(C)CCCC[C@@H]1NC(=O)[C@H]2C[C@@H](C(=O)NCCCCCN)[C@@H](c3cccc(OCCO)c3)N2C1=O	1.12
C=CC[C@]1(C(=O)NCc2ccccc2)N=C(c2ccc(OCCCO)cc2)O[C@H]1c1ccccc1CN=[N+]=[N-]	1.21
O=C(CS)NCCCCCNC(=O)[C@@H]1C[C@@H]2C(=O)NCC(=O)N2[C@@H]1c1ccc(O)cc1	0.443

SMILES	composite z-score
C=CCC(OC(C)=O)[C@@H]1[C@@H](N(Cc2ccc(-c3cccc(C(F)(F)F)c3)o2)C(=O)c2cccc3ccccc23)c2cc(OCCCO)ccc2N1C(=O)Cc1ccc2ccccc2c1 (stereo not given in full)	-0.688
C=CCC(OC(C)=O)[C@@H]1[C@@H](N(Cc2ccc(-c3cccc(C(F)(F)F)c3)o2)C(=O)Cc2ccc(OC)cc2)c2cc(OCCCO)ccc2N1C(=O)c1ccc2ccccc2c1 (stereo not given in full)	-0.811
CC(C)CN1C(=O)[C@@]2(c3ccc([N+](=O)[O-])cc3)CC(=O)N(C3CCCCC3)[C@@H]2c2ccc(CO)cc21	-1.07
O=C1C2C=CC(C(O)C=Cc3ccc([N+](=O)[O-])cc3)N(n3cnnc3)C2C(=O)N1Cc1ccccc1 (stereo not given)	1.06
O=C1O[C@H](c2ccccc2)[C@H](c2ccccc2)N2[C@H]1[C@@H](C(=O)NC[C@H](O)c1ccccc1)[C@]1(C(=O)Nc3ccc(C#CC4=CCCCC4)cc31)[C@H]2c1ccccc1OCCO	1.19
O=C1NC(=O)C2C1C=CC(C(O)c1ccc(I)cc1)N2Nc1ccc(Cl)cc1Cl (stereo not given)	1.03
CC(C)CCC[C@@H](C)[C@H]1CC[C@@]2(C)C3=C(CC[C@]12C)[C@@]1(C)CC[C@H](OC(=O)c2ccc(C(F)(F)F)nc2)C(C)(C)C1CC3 (stereo not given in full)	0.763
CC(C)(C)OC(=O)CC[C@]1(C(=O)NCCN2CCOCC2)COC(c2ccc(OCCCO)cc2)=N1	1.19
CN1C(=O)C2C=CC(C(O)c3ccccc3)N(N3CCCCC3)C2C1=O (stereo not given)	1.04
CC[C@@H]1C=C(C(=O)O)[C@H](c2cccc3ccccc23)N1S(=O)(=O)c1ccc(C)cc1	1.11
C=CCNC(=O)[C@H]1[C@@H]2C(=O)O[C@@H](c3ccccc3)[C@@H](c3ccccc3)N2[C@@H](c2ccc(OCCO)cc2)[C@]12C(=O)Nc1ccc(C#CCC(C(=O)OC)C(=O)OC)cc12	1.2
C=CCN1Cc2ccccc2[C@@H]2OC(c3ccc(OCCCO)cc3)=N[C@]2(CCS(=O)(=O)c2ccccc2)C1=O	1.2
C[N+](C)(C)CCCC[C@@H]1NC(=O)[C@H]2C[C@@H](C(=O)NCCCCCCNC(=O)CS)[C@@H](c3ccc(O)cc3)N2C1=O	-0.0478
CC(=O)Nc1cc(Br)ccc1C(=O)NCc1ccccc1	0.6
O=C1C2C=CC(C(O)c3ccc4c(c3)OCO4)N(Nc3ccc([N+](=O)[O-])cc3)C2C(=O)N1c1ccccc1 (stereo not given)	0.978
COc1ccc(C(O)C2C=CC3C(=O)N(C)C(=O)C3N2N(c2ccccc2)c2ccccc2)c2ccccc12 (stereo not given)	-0.172
COc1cc2c(cc1O)C=[N+](Cc1cc3c(cc1Br)OCO3)CC2	-1.07
